Where “and” joins values, the source holds several entries; their conditions need not be identical. Equal entries are not always repeated. Records with an inconclusive call do not appear. Entries that show only a call come without a potency. Some compounds were tested as several samples or in several runs, with calls that do not always agree. Calls of active or inactive are those of the source. The call rests on the fitted dose curve; in most records, active means well fitted cell-killing curve with a large enough effect in the repeat runs; inconclusive means weak or mixed curves, or effect the other way; inactive means flat fitted curve, though single readings scatter.
Experiment: Nuclear factor erythroid 2-related factor 2/antioxidant responsive element (Nrf2/ARE) small molecule agonists: qHTS cell viability counter screen in human keratinocytes (AID 1919968); further: nearly all actives have a fitted effect of over 55% in size
Details: KeratinoSens HaCaT ARE cells viability, CellTiter-Fluor, 24 h; series mostly up to 92.4 µM
Text: U.S. Tox21 Program National Center for Advancing Translational Sciences [NCATS] Division of Preclinical Innovation [DPI] U.S. Environmental Protection Agency [EPA] National Institutes of Environmental Health Sciences [NIEHS] National Toxicology Program [NTP] U.S. Food and Drug Administration [FDA] Tox21 Assay Overview: Oxidative stress has been implicated in the pathogenesis of a variety of diseases ranging from cancer to neurodegeneration. The antioxidant response element (ARE) signaling pathway plays an important role in the amelioration of oxidative stress. The KeratinoSens (Givaudan, Switzerland) is an in vitro test method which quantifies luciferase induction as a measure of activation of Keap1-Nrf2-antioxidationt/electrophile response element (ARE) dependant pathway in HaCaT human keratinocytes stably transfected with a selectable plasmid. The KeratinoSens assay is a cell-based assay with a reporter cell line to detect potential skin sensitizers by their ability to induce the Nrf2/ARE-response. The activation of the report gene under culture conditions can be detected by ONE-Glo Luciferase Assay System (Promega, Madison, WI). This cell line has been used to screen the Tox21 10K compound library to identify agonists that induce oxidative stress. The cytotoxicity of the Tox21 compound library against the KS-ARE cell line was tested in parallel by measuring the cell viability using CellTiter- Fluor assay system (Promega, Madison, WI) in the same wells.
Tox21 Assay Protocol Summary: HaCaT derived cell line KeratinoSens were dispensed at 1,500 cells/5uL/well in 1536-well white wall/solid bottom plates using a Multidrop Combi (ThermoFisher Scientific, Waltham, MA) dispenser. After the assay plates were incubated at 37 C/5% CO2 for 5 h, 23 nL of compounds dissolved in DMSO, positive controls or DMSO only was transferred to the assay plate by a pintool workstation (Kalypsys, San Diego, CA). The plates were incubated at 37 C/5% CO2 for 23 h, followed by addition of 1uL/well of CellTiter-Fluor reagent into the assay plates using a Flying Reagent Dispenser (Aurora Discovery, San Diego, CA) for cell viability readout that measures cytotoxicity. After 1 h incubation at 37 C/5% CO2 the fluorescence intensity was measured using a ViewLux (PerkinElmer, Shelton, CT) plate reader.
Potency means the concentration at half of the fitted maximal effect.

SMILES | Potency
NCc1cccnc1 | inactive
CSc1nnc(C(C)(C)C)c(=O)n1N | inactive
CN(C)c1ccccc1 | inactive
CCC(C)C(C)(COC(N)=O)COC(N)=O (stereo not given) | inactive
CCCOC(=O)c1cncn1C(C)c1ccccc1 (stereo not given) | inactive
CN(C)CCc1c[nH]c2cccc(OP(=O)(O)O)c12 | inactive
CCC(C)(C)c1ccc(O)cc1 | 61.8 µM (active) and inactive
CC(C)COC(=O)c1ccccc1C(=O)OCC(C)C | inactive
Cc1ccccc1O | inactive
CCCCOC(=O)c1ccccc1C(=O)O | inactive
CCNc1nc(Cl)nc(NC(C)C)n1 | inactive
CCc1cc(C)cc(CC)c1-c1c(OC(=O)C(C)(C)C)n2n(c1=O)CCOCC2 | inactive
N#CS | inactive
CCOP(=O)(OCC)Oc1ccc([N+](=O)[O-])cc1 | inactive
C[N+](C)(C)C | inactive
CC1CC(CC2CCC(N)C(C)C2)CCC1N (stereo not given) | 7.82 µM (active)
COc1ccccc1OC | inactive
C=Cc1cccc(CCl)c1 | inactive
Cc1cnc(C2=NC(C)(C(C)C)C(=O)N2)c(C(=O)O)c1 (stereo not given) | inactive
CCCCCCCCCCn1cc[n+](C)c1 | inactive and 61.4 µM (active) and 30.6 µM (active)

SMILES | Potency
CC1(C)Cc2cccc(O)c2O1 | inactive
CCOc1cc(C=O)ccc1O | inactive
Cc1ccccc1[N+](=O)[O-] | inactive
C=CCc1ccc2c(c1)OCO2 | inactive
COC(=O)c1sccc1S(=O)(=O)NC(=O)Nc1nc(C)nc(OC)n1 | inactive
CCCCCCCCCCCCCCCCCC(=O)O | inactive
CCC(C)c1ccc(O)cc1 (stereo not given) | inactive
CC1CC(=O)O1 (stereo not given) | inactive
NNC(=O)c1ccccc1 | inactive
BrC(Br)Br | inactive
O=[N+]([O-])c1cc([As](=O)(O)O)ccc1O | inactive
O=C/C=C/c1ccccc1 | inactive
Cc1ccc(N)c(N)c1 | inactive
CNC(=O)O/N=C/C(C)(C)S(C)(=O)=O | inactive
O=C(O)CC[N+](=O)[O-] | inactive
C=CC(N)=O | inactive
O=C([O-])c1ccccn1.O=C([O-])c1ccccn1.O=C([O-])c1ccccn1.[Cr+3] | inactive
Oc1ccc(Cl)c(Cl)c1 | inactive
COc1ccc2c(c1OC)C(=O)O[C@@H]2[C@H]1c2cc3c(cc2CCN1C)OCO3 | inactive
C[N+](C)(C)CC(=O)O | inactive

From PubChem BioAssay (Tox21)
